Experimental findings from PubChem BioAssay (NCI) are described below.

This is part of a sample that, as a whole, favours compounds with a hit. Of some 83,000 tested, about 20% had one in any assay.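 Interpretation: 100, growth as untreated; towards 0, rising growth inhibition; 0, no net growth; 0 to -100, cell death. Compounds scoring below 10 were considered active.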 Values without a mark were called inactive. Activity calls are given as the source filed them.

The experiment relates to HOP-92 NSCLC. The experiment is described as follows: NCI-60 one-dose screen, 48 h (100 = growth as untreated, 0 = no growth, -100 = all killed). The conditions noted are these: 10 µM unless noted. The protocol: Growth inhibition of the HOP-92 human Non-Small Cell Lung tumor cell line is measured as a screen for anti-cancer activity. Cells are grown in 96 well plates and exposed to the test compound for 48 hours. Compounds are tested at a single concentration, which is 10^-5 M for most compounds. The reported endpoint is percent growth (GI% or GIPRCNT), where numbers from 0 - 100% represent growth inhibition, and numbers from -100% - 0 represent cell death. For example, a value of 40 represents 60% growth inhibition. A value of 0 means no net growth occurred over the course of the experiment. A value of -40 indicates 40% of cells at the beginning of the experiment died by the end of the experiment. A value of -100 means all cells are dead at the end of the experiment.
NCI-60 Human Tumor Cell Lines Screen was performed using the standard one-dose NCI protocol, which is described in more detail at https://dtp.cancer.gov/discovery_development/nci-60/default.htm.
Compounds with GIPRCNT values below 10 were considered active. Activity score was based on GIPRCNT using the following formula: […]
Score is 0 for GIPRCNT values of 100 or above, 50 for GIPRCNT values of 0, and 100 for GIPRCNT values of -100.
Take `COc1ccc(-c2ccc(C)n2-c2ccc(-c3nc4cc(Cl)ccc4s3)cc2)cc1`: the growth is 133%.
With `NC(N)=N/N=C/c1ccc(-c2ccc(-c3cc(Cl)cc(Cl)c3)s2)cc1`, the growth is 30%.
As to `N=C(N)c1ccc(-c2ccc(-c3ccc4ccccc4c3)s2)cc1`, the growth was 79.3%.
In the case of `CCN1C(=O)N(CC)C2C1NN=c1s/c(=C\c3cccnc3)c(=O)n12` (stereo not given), the growth is 101%.
For `O=C1NN(C(=O)c2ccc(Cl)cc2)C(c2ccccc2)=N/C1=C\c1ccc(F)cc1`, the growth was 83.5%.
Take `CCn1c2ccccc2c2cc(NC(=O)Nc3ccc([N+](=O)[O-])cc3C)ccc21`: the growth is 57.9%.
For `Brc1cccc(-c2cc(-c3ccc4nccnc4c3)[nH]n2)c1`, the growth was 55.5% [25 µM].
The value for `COc1ccncc1S(=O)(=O)NC(=O)Nc1ccc(Cl)c(Cl)c1` was 80.7%.
Consider `COc1ccc(OC)c(C2OC(c3ccc4ccccc4c3O)=NN2C(C)=O)c1` (stereo not given), for which the growth was 54.4%.
`Nc1ncnc2c1c(-c1ccc(Oc3ccccc3)cc1)nn2C[C@@H]1SSC[C@@H]1O`: the growth is -4.45% (active).
For the compound `CN(C)CCN1C(=O)c2ccc3c4c(ccc(c24)C1=O)C(=O)N(CCN=C=S)C3=O`, the growth was -79.5% (active).
For `CC(C)(C)n1cc(-c2ccnc(NCCCNS(=O)(=O)c3cccc(F)c3)c2)c(-c2cccc(O)c2)n1`, the growth was 79.5%.
For `O=c1cc/c(=N\Nc2ccccc2)c(=O)/c1=N/Nc1ccccc1`, the growth is -1.02% (active).
Regarding `COc1ccc(C2C=C(c3ccc(N)cc3)N=C3SC=CN32)cc1OC` (stereo not given), the growth was 109%.
Under `Cn1ncc2c(Sc3ccc(Cl)cc3)ncnc21` stands 25.8%; under `CC(=O)OC[C@]12CC[C@H]3[C@@H](C[C@H]4O[C@]45CC=CC(=O)[C@]35C)[C@]1(O)CC[C@@]2(O)[C@@](C)(O)C1CC(C)=C(C)C(=O)O1` (stereo not given in full), -34.6% (active); under `C/C(=N/NC(=S)Nc1ccccc1)c1nc2ccc(Cl)cc2[nH]1`, -68.8% (active).
For `NC1=NN(O)C2=CC([N+](=O)[O-])C=CC2=N1` (stereo not given), the growth was 94.1%.
As to `O=C(CSc1nc2ccccc2[nH]1)c1ccc(N2CCOCC2)cc1`, the growth is 104%.
In the case of `CC(C)(C)n1cc(-c2ccnc(NCCCNS(=O)(=O)c3ccc(F)cc3)c2)c(-c2cccc(O)c2)n1`, the growth is 60.3%.
Under `O=C1CS/C(=N\Nc2cc(=O)[nH]c3ccccc23)N1c1ccccc1` stands 65.1%; under `O=[N+]([O-])c1ccc(OCCCOc2ccccc2)cc1`, 121%.
For `CCOC(=O)c1cn2c3c(cccc3c1=O)C(=O)/C(=C/c1cccc(Cl)c1Cl)C2`, the growth is 63.8%.
For `COc1ccc(-c2ccc(-c3ccc(-c4ccc(C(=N)N)cc4)s3)s2)cc1OC`, the growth is 33.1%.
In the case of `CCOC(=O)c1ccc(NC(=O)N2CC(C)OC(C)C2)cc1` (stereo not given), the growth was 81.2%.
Consider `N#Cc1c(-c2ccccc2)nc(SCC(=O)N2CCN(c3ccccc3)CC2)[nH]c1=O`, for which the growth was 85%.
Under `CN(C[C@H]1Cc2c(cccc2N2CCN(Cc3ccccn3)CC2)CN1)[C@H]1CCCc2cccnc21` stands 73.2%; under `S=c1[nH]nc(-c2cc3ccc2CCc2ccc(cc2)CC3)n1-c1ccccc1`, 98.4%.
Under `COC(=O)[C@]12CC[C@@H](C)[C@H](C)[C@@H]1C1=CC[C@@H]3[C@@]4(C)C(C=O)=C[C@@](C)(COC(=O)c5ccco5)[C@@H]4[C@H](O)C[C@@]3(C)[C@]1(C)CC2` stands -54.7% (active).
On to `Cc1ccc(S(=O)(=O)NCCNc2nccc(-c3c(-c4ccc(O)cc4)nc4sccn34)n2)cc1`, for which the growth is 101%.
Under `CC(C)(C)n1cc(-c2ccnc(NCCCNS(=O)(=O)c3ccccc3)c2)c(-c2cccc(O)c2)n1` stands 77.7%; under `O=[N+]([O-])c1ccc(C(c2ccccc2)c2ccccc2)cc1`, 85.9%; under `COc1ccc(-c2cn(-c3cccc(C(=O)/C=C/c4cc(OC)c(OC)c(OC)c4)c3)c(=O)[nH]2)cc1OC`, 61.2%.
For the compound `CC1CCC(C)N(C)C1` (stereo not given), the growth was 84.4%.
`COC1=C(OC)C(=O)C(CCCCCCCCCC[P+](c2ccccc2)(c2ccccc2)c2ccccc2)=C(C)C1=O`: the growth was -47.3% (active).
Take `COc1cc(-c2nn(-c3cccc(NC(=O)c4ccc(Cl)c(C(F)(F)F)c4)c3)cc2-c2ccncc2)ccc1Cl`: the growth was 22.5%.
Under `S=c1[nH]nc(-c2cc3ccc2CCc2ccc(cc2)CC3)n1C1CC1` stands 96.1%; under `O=C(/C=C/c1c[nH]c2ccccc12)c1ccc(O)c(CN2CCN(c3ccc(F)cc3)CC2)c1`, 95.5%; under `CSc1nc2c(c(=O)[nH]1)C(c1ccc(C)cc1)C=C(C(=O)O)N2` (stereo not given), 122%.
`C=C(C)[C@@H]1CC[C@]2(C(=O)N3CCNCC3)CC[C@]3(C)[C@H](CC[C@@H]4[C@@]5(C)C/C(=C/c6ccncc6)C(=O)C(C)(C)[C@@H]5CC[C@]43C)[C@@H]12`: the growth was 95.8%.
